Measurements: PubChem BioAssay (NCATS)
“And” between values parts separate entries of the source, which are not always exact repeats. Equal entries are not always repeated. Records with an inconclusive call do not appear. The source made the active and inactive calls. Calls follow the shape of the dose curve; as a rule, active = well fitted curve in the direction sought with a large enough effect in the repeat runs; inconclusive = weak or mixed curves; inactive = no such curve, though single readings can be large; an effect the other way counts as inactive or inconclusive.

Assay: qHTS assay for small molecule antagonists of the retinoid-related orphan receptor gamma (ROR-gamma) signaling pathway - cell viability counter screen (AID 720652);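 also: compound exposure lasted 16 hr before ATP read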
Details: RORgamma reporter cell line viability counter screen; series mostly up to 92.2 µM
How it was run: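 Luminescence from CellTiter-Glo after 30 min at room temperature reported cellular ATP as the cytotoxicity measure. Cells were the CHO reporter line with doxycycline-induced ROR-gamma expression, exposed to compound for 16 hr at 37 C.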
% is scaled to controls: 0 for no effect and ±100 for the full control effect.

Q: Which Potency does the source give for O=C(O)COc1ccc(Cl)cc1Cl here?
A: inactive

Q: With c1ccc(N=Nc2ccccc2)cc1 as the compound, how does the Potency read?
A: inactive

Q: With CCOCN(C(=O)CCl)c1c(C)cccc1CC as the compound, how does the Potency read?
A: inactive

Q: Which Potency does the source give for CNC(=O)O/N=C/C(C)(C)SC here?
A: inactive

Q: For CCNc1nc(Cl)nc(NC(C)C)n1, which Potency is on record?
A: inactive

Q: For C=CCc1ccc(OC)cc1, which Potency is on record?
A: inactive

Q: Which Potency does the source give for CCc1cccc(CC)c1N(COC)C(=O)CCl here?
A: inactive

Q: With C/C=C/c1ccc2c(c1)OCO2 as the compound, how does the Potency read?
A: inactive

Q: Which Potency does the source give for COP(=S)(OC)Oc1ccc([N+](=O)[O-])cc1 here?
A: inactive

Assay: qHTS assay for small molecule agonists of the antioxidant response element (ARE) signaling pathway measured by Nrf2-dependant transcriptional activity - cell viability counter screen (AID 720653)
Details: ARE-bla HepG2 viability, CellTiter-Glo ATP luminescence, 16 h; active compounds read low
How it was run: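 ARE-bla HepG2 cells (2,000/well) rested 5 hrs at 37C/5% CO2, then exposed to compounds in DMSO for 16 hrs. Viability was read in the same wells as intracellular ATP by luminescence, 30 min at room temperature after reagent addition.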

Q: With O=C(O)COc1ccc(Cl)cc1Cl as the compound, how does the max response read?
A: -0.488% (inactive) [middle of 4 runs]

Q: With ClC1=C(Cl)C2(Cl)C3C4C=CC(C4)C3C1(Cl)C2(Cl)Cl (stereo not given) as the compound, how does the max response read?
A: -5% (inactive)

Q: Which max response does the source give for O=S1OCC2C(CO1)C1(Cl)C(Cl)=C(Cl)C2(Cl)C1(Cl)Cl (stereo not given) here?
A: 13.3% (inactive)

Q: With c1ccc(N=Nc2ccccc2)cc1 as the compound, how does the max response read?
A: -6.06% (inactive) and -16.5% (inactive)

Q: For CCOCN(C(=O)CCl)c1c(C)cccc1CC, which max response is on record?
A: -15.8% (inactive) and -13.8% (inactive)

Q: With CNC(=O)O/N=C/C(C)(C)SC as the compound, how does the max response read?
A: 2.17% (inactive) and 5.56% (inactive)

Q: For CCNc1nc(Cl)nc(NC(C)C)n1, which max response is on record?
A: 5.56% (inactive) and -9% (inactive)

Q: For C=CCc1ccc(OC)cc1, which max response is on record?
A: 2.85% (inactive)

Q: Which max response does the source give for ClC1=C(Cl)C2(Cl)C3C(Cl)C=CC3C1(Cl)C2(Cl)Cl (stereo not given) here?
A: -10.5% (inactive)

Q: Which max response does the source give for ClC1=C(Cl)C2(Cl)C3C4CC(C5OC45)C3C1(Cl)C2(Cl)Cl (stereo not given) here?
A: -3.29% (inactive)

Q: Which max response does the source give for ClC(Cl)=C(c1ccc(Cl)cc1)c1ccc(Cl)cc1 here?
A: 6.47% (inactive) and -9.67% (inactive) and -6.97% (inactive)
